Molecules are shown by their SMILES. “And” between values parts separate entries of the source, which are not always exact repeats. Equal entries are not always repeated. Results filed as inconclusive are left out. Unmarked numbers belong to inactive results. The source made the active and inactive calls. The call rests on the fitted dose curve; in most records, active means well fitted inhibition curve with a large enough effect; inconclusive means small, poorly fitted or top-dose-only effect; inactive means flat fitted curve, though single readings scatter.

Assay [1] is described as follows: Drug repurposing screens with cells derived from glioblastoma tumor samples (AID 1345199). Further: nearly all actives have a fitted effect of over 40% in size. Particulars: GBM patient neurospheres viability, ATP luminescence, 48 h. An outline of the steps:
(§1)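 Primary testing used CD133+ neurospheres from four GBM patients, seven concentrations, 48 h exposure and ATP-based viability; confirmation added three slower-growing patient lines.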

The subject of a further assay is astro (control astrocytes). The description is as above. Particulars: viability, ATP luminescence, 48 h; series mostly up to 45.9 µM. An outline of the steps: as §1
Where [2] appears, read: at 45.9 µM (top of the series), tumour line B.
The mark [3] stands for this setting: at 45.9 µM (top of the series), tumour line D.
Setting [4] is: at 46.1 µM (top of the series), tumour line C.
Setting [5] is: at 46 µM (top of the series), tumour line A.
Where [6] appears, read: at 20 µM (top of the series), tumour line C.
The mark [7] stands for this setting: at 21.2 µM (top of the series), tumour line B.
Setting [8] is: at 21.2 µM (top of the series), tumour line D.
[9] abbreviates: at 21.3 µM (top of the series), tumour line A.
On the % scale 0 is the no-effect control and ±100 the full control effect; potency means the concentration at half of the fitted maximal effect.

As to `Cc1cc(-c2ccccc2)nnc1NCCN1CCOCC1`, the activity, negative = cell killing in assay [1] (setting [2]) is -18.6%; in assay [1] (setting [3]), -4.44%; in assay [1] (setting [4]), -11.7%. Also, the Potency in assay [1] (tumour line A) was 12.6 µM (active). In addition, in the assay on astro, the Potency entry was “inactive”.
For `CC(C)n1c(/C=C/[C@@H](O)C[C@@H](O)CC(=O)O)c(-c2ccc(F)cc2)c2ccccc21`, the values for the activity, negative = cell killing in assay [1] (setting [2]), in assay [1] (setting [3]) and in assay [1] (setting [4]) were -35.6%, -90.6% and -19.1%, respectively. In addition, in assay [1] (tumour line A), the Potency was 11.2 µM (active).
For `COc1cc(O)c(C(=O)c2ccccc2)cc1S(=O)(=O)O`, the activity, negative = cell killing in assay [1] (setting [2]) is -4.01%; in assay [1] (setting [3]) it was -5.06%; in assay [1] (setting [5]) it was -20.9%; in assay [1] (setting [4]), 6.07%. Besides, in the assay on astro, the Potency entry was “inactive”.
As to `CCOC(=O)[C@@](C)(N)Cc1ccc(O)c(O)c1`, the activity, negative = cell killing in assay [1] (setting [6]) is -6.91%; in assay [1] (setting [7]), -8.87%; in assay [1] (setting [8]), -6.68%; in assay [1] (setting [9]), -12.3%. Further, the Potency result in the assay with astro is “inactive”.
As for `CN1CCN(c2cc3c(cc2F)c(=O)c(C(=O)O)cn3-c2ccc(F)cc2)CC1`, the activity, negative = cell killing in assay [1] (setting [2]) was -7.1%; in assay [1] (setting [3]), -1.79%; in assay [1] (setting [5]) it was -26.7%; in assay [1] (setting [4]) it was 5.61%.
Regarding `CN=C(N)NCCC[C@H](N)C(=O)O`, the activity, negative = cell killing was -4.01% and -7.28% and -14.2% in assay [1] (setting [2]); -19.7% and 0.377% and -12.4% in assay [1] (setting [3]); -28.1% in assay [1] (setting [5]); 8.15% and -7.9% and -1.89% in assay [1] (setting [4]).
As for `CC(=O)Nc1ccc(CC(=O)O)cc1`, the activity, negative = cell killing is 0.59% in assay [1] (setting [2]), -5.02% in assay [1] (setting [3]), -20.1% in assay [1] (setting [5]) and 3.56% in assay [1] (setting [4]). In addition, the Potency entry in the assay on astro was “inactive”.
For the compound `N#C/C(=C1\SCC(c2ccccc2Cl)S1)n1ccnc1` (stereo not given), the activity, negative = cell killing in assay [1] (setting [2]) was -11.6%; in assay [1] (setting [3]) it was -27.3%; in assay [1] (setting [4]), 0.133%. For the same compound, in assay [1] (tumour line A), the Potency is 10 µM (active).
Turning to `FC(F)(F)C(F)(F)C(F)(F)C(F)(F)C(F)(F)C(F)(F)C(F)(F)C(F)(F)Br`, the activity, negative = cell killing in assay [1] (setting [2]) is -8.68%; in assay [1] (setting [3]) it was -7.68%; in assay [1] (setting [5]) it was -17.2%; in assay [1] (setting [4]), 5.77%. Besides, the Potency result in the assay on astro was “inactive”.
For `Cc1cc(C)cc(OCC2CNC(=O)O2)c1` (stereo not given), the activity, negative = cell killing was 0.397% in assay [1] (setting [2]), -17.2% in assay [1] (setting [3]), -25.9% in assay [1] (setting [5]) and 3.04% in assay [1] (setting [4]). Moreover, in the assay with astro, the Potency result was “inactive”.
Regarding `O=C(CCCN1CC=C(n2c(=O)[nH]c3ccccc32)CC1)c1ccc(F)cc1`, the results for the activity, negative = cell killing in assay [1] (setting [2]), in assay [1] (setting [3]) and in assay [1] (setting [4]) were -17.1%, -15% and -24.6%, respectively. Moreover, the Potency in assay [1] (tumour line A) was 10 µM (active).
For the compound `N=C(N)N1CCc2ccccc2C1`, the activity, negative = cell killing in assay [1] (setting [2]) was -7.25%; in assay [1] (setting [3]), 0.46%; in assay [1] (setting [5]) it was -7.22%; in assay [1] (setting [4]), -18.5%. Besides, the Potency entry in the assay on astro is “inactive”.
Take `O=C1C(CCS(=O)c2ccccc2)C(=O)N(c2ccccc2)N1c1ccccc1` (stereo not given): the activity, negative = cell killing in assay [1] (setting [6]) is 4.04%; in assay [1] (setting [7]) it was 2.69%; in assay [1] (setting [8]), 2.83%; in assay [1] (setting [9]), -0.0177%. Further, the Potency entry in the assay on astro was “inactive”.
In the case of `CC(C)CCCC(C)N` (stereo not given), the activity, negative = cell killing in assay [1] (setting [2]) was -9.11%; in assay [1] (setting [3]), -4%; in assay [1] (setting [5]), -26.4%; in assay [1] (setting [4]), -27%. Further, the Potency entry in the assay with astro was “inactive”.
On to `CCOc1cc(OCC)c(C(=O)CCC(=O)O)cc1OCC`, for which the activity, negative = cell killing was -2.96% in assay [1] (setting [2]), -2.05% in assay [1] (setting [3]), -23.5% in assay [1] (setting [5]) and -10.2% in assay [1] (setting [4]). In addition, the Potency result in the assay with astro was “inactive”.
For the compound `COc1cc(N)c(Cl)cc1C(=O)NC1CCN(Cc2ccccc2)CC1`, the activity, negative = cell killing is 12.2% in assay [1] (setting [6]), -4.38% in assay [1] (setting [7]) and -20.9% in assay [1] (setting [8]). Further, the Potency in assay [1] (tumour line A) is 11.2 µM (active). Also, in the assay with astro, the Potency result is “inactive”.
Take `CCCCC(CC)COC(=O)/C=C/c1ccc(OC)cc1` (stereo not given): the activity, negative = cell killing in assay [1] (setting [2]) is -11.8%; in assay [1] (setting [3]), -6.07%; in assay [1] (setting [5]), -26.1%; in assay [1] (setting [4]), 6.67%. For the same compound, the Potency result with astro was “inactive”.
The like results for `NS(=O)(=O)c1ccc(Cl)c(S(N)(=O)=O)c1` were, in that order, -6.27%, -11.1%, -23.6%, 27.6% and “inactive”.
The like results for `COc1cc(C(=S)N2CCOCC2)ccc1O` were, in that order, -7.92%, 6.32%, -27.5%, -22.1% and “inactive”.
On to `Nc1ccc(S(=O)(=O)Nc2cnc3ccccc3n2)cc1`, for which the activity, negative = cell killing in assay [1] (setting [2]) is 0.475%; in assay [1] (setting [3]) it was 3.34%; in assay [1] (setting [5]), -15.8%; in assay [1] (setting [4]) it was 4.45%. Further, in the assay with astro, the Potency entry was “inactive”.
With `COC(=O)C(c1ccccc1Cl)N1CCc2sccc2C1` (stereo not given), the activity, negative = cell killing in assay [1] (setting [2]) was -13.2%; in assay [1] (setting [3]), -12.6%; in assay [1] (setting [4]), 2.17%. Also, the Potency in assay [1] (tumour line A) is 28.2 µM (active). Also, in the assay with astro, the Potency entry is “inactive”.
On to `O=C(Nc1cccc(C2=NCCN2)c1)Nc1cccc(C2=NCCN2)c1`, for which the activity, negative = cell killing was 7.96% in assay [1] (setting [2]), -22.5% in assay [1] (setting [3]), 2.01% in assay [1] (setting [5]) and -6.35% in assay [1] (setting [4]). In addition, in the assay with astro, the Potency result is “inactive”.
